Source: PubChem BioAssay AID528 (NMMLSC, 2006)
Out of some 24,000 compounds screened, fewer than 10 were called active. Roughly 9% stayed inconclusive and do not appear here.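 How the source made its calls: active means fluorescent ligand binding to cells raised by more than 40% of the manganese-induced maximum; inconclusive means compound's own fluorescence above 85% of the ligand control signal; inactive means the rest.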 A selection follows.

target: Integrin alpha-4 (Homo sapiens) (UniProt P13612); assay: enhancers of LDV-FITC binding to VLA-4 integrin, primary screen, Jurkat cells, flow cytometry (AID 528); conditions: stronger effect = higher value, screened at 10 µM (by protocol);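 further: 0% = ligand binding without compound and 100% = manganese-stimulated maximal binding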
Sequence (P13612 whole entry, looked up): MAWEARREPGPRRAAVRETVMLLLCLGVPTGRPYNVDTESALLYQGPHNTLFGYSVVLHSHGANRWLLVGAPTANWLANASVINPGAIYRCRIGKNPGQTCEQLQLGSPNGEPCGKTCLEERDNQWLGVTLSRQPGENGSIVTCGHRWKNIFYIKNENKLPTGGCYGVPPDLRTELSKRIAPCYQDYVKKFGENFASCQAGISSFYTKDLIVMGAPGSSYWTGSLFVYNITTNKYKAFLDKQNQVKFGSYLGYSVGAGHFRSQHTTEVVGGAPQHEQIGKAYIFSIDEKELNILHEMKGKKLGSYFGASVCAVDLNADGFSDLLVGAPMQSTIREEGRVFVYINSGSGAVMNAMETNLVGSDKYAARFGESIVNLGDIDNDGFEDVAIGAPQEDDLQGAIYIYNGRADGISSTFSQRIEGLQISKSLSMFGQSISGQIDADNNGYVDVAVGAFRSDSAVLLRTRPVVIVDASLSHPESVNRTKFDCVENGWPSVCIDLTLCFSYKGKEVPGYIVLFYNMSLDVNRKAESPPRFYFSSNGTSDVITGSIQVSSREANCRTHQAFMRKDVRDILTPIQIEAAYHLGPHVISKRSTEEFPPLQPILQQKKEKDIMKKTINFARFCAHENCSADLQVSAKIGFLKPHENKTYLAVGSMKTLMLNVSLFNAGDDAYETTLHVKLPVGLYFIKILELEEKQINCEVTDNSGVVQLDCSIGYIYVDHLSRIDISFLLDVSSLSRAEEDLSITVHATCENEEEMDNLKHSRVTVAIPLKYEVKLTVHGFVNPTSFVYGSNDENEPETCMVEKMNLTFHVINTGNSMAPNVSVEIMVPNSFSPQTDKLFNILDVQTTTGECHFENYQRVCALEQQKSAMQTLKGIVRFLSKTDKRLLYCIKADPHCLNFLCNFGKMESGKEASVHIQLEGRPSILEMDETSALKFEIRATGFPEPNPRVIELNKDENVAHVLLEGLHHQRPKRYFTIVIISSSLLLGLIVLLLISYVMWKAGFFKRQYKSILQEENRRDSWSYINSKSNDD

activation, inactive:
CCOc1ccc(-n2c(SC(C)C(=O)OC)nc3c(c2=O)SCC3)cc1 (centres undefined) 0%
O=C(NCc1ccco1)C1CCCN(S(=O)(=O)c2cnc[nH]2)C1 (centres undefined) -5%
O=C(Nc1nsc(-c2ccccc2)n1)c1ccncc1 4%
COc1nc(Oc2ccc(=O)n(C)n2)nc(N(C)C)n1 4%
C=CCOc1ccc(C2/C(=C(\O)c3c(C)[nH]c(C(=O)OC)c3C)C(=O)C(=O)N2CCN(C)C)cc1 (centres undefined) -6%
CCOC(=O)C1CCN(C(=O)c2oc3ccc(S(=O)(=O)N4CCCCCC4)cc3c2C)CC1 -3%
O=C(O)c1ccc(NC(=O)c2cccs2)cc1 -2.5%
CCC1Oc2ccc(Cl)cc2N(CC(=O)O)C1=O (centres undefined) 2%
CCOC(=O)CSc1nnc(NC(=O)c2cccc(S(=O)(=O)N3CCCCC3)c2)s1 0.5%
CCC(=O)c1ccc(OCC(O)CN2C(=O)NC(C)(C)C2=O)cc1 (centres undefined) -4%
Cc1ccc(-c2cc(C(F)(F)F)n3nc(C(=O)N4CCCC4)cc3n2)cc1 -1%
Cc1ccc(CNC(=O)CN2CCN(Cc3ccc(Cl)cc3)C2=O)cc1 -2%
CCn1c(SCC(=O)Nc2ccc3c(c2)OCCO3)nc2c(c1=O)SC(C)C2 (centres undefined) -4%
CS(=O)(=O)NCc1ccc(C(=O)NCc2ccccc2)cc1 1%
CCCC(=O)Nc1nnc(CC(=O)OCC)s1 -0.5%
O=C(CC1Oc2ccccc2NC1=O)NCCCN1CCN(Cc2ccccc2)CC1 (centres undefined) -1%
CCC1CCCCN1CCNS(=O)(=O)c1ccc2c(c1)CCN2C(C)=O (centres undefined) -4%
Cc1oc(-c2cccc(Cl)c2)[n+]([O-])c1C 8%
CCOC(=O)CN1C(=O)C(O)(CC(=O)c2ccccn2)c2ccccc21 (centres undefined) 4%
CCOc1ccc(S(=O)(=O)n2ccnc2)c2ccccc12 1%
Cn1c(=O)c2c(nc(N3CCCCCC3)n2CC(=O)c2ccc(Br)cc2)n(C)c1=O -1%
CCOc1ccc(OCC)c(NC(=O)C(NS(=O)(=O)c2ccc3c(c2)oc(=O)n3C)C(C)C)c1 (centres undefined) -2%
Cn1cccc1Cc1nnc(SCC(=O)NCc2ccc3c(c2)OCO3)n1CCc1ccccc1 -4%
Cn1c(=O)[nH]c(=O)c2c1nc(CN(Cc1ccccc1)Cc1ccccc1)n2CCN1CCOCC1 -6%
C=CCn1c(=N)n(CC(O)COc2ccc(OC)cc2)c2ccccc21 (centres undefined) 0%
CCOc1cc(C(=O)Nc2ncccn2)cc(OCC)c1OCC 11.5%
Cc1nnc(C)n1/N=C/c1ccc(C(C)C)cc1 -4%
N#CCCN1CCN(S(=O)(=O)c2ccc(S(=O)(=O)NC3CC3)cc2)CC1 1%
Cc1nnc(NC(=O)CCC(=O)N2CCC(C)CC2)s1 -0.5%
O=C(CCn1c(=S)[nH]c2ccccc2c1=O)NCCCN1CCCC1=O 5%
CC(=O)c1c(N)n(C)c(=O)n(C)c1=O 9%
CCCn1nnc2sc3c(c2c1=O)CCC(C)C3 (centres undefined) 4%
CC1CCCN(C(=O)c2ccc3c(c2)C(=O)N(CCC2=CCCCC2)C3=O)C1 (centres undefined) 0%
CCCCC(=O)N(c1ccc(OC)cc1)C1C=CS(=O)(=O)C1 (centres undefined) -1%
CCCCn1c(=S)[nH]c2ncccc2c1=O 1%
O=S1(=O)CC(NCc2ccccc2)C(Nc2ccc(Cl)cc2)C1 (centres undefined) -8%
CCCCCCn1c(CN2CCCCC2)nc2c1c(=O)n(C)c(=O)n2C -6%
COc1ccccc1C(=O)N1CCN=C1SCc1cccnc1 2%
Cc1ccc(S(=O)(=O)N2C3C=CC(C3)C2C(=O)O)cc1 (centres undefined) 5%
COc1cccc(N(C(=O)c2ccn[nH]2)C2(C(=O)Nc3c(C)cccc3C)CCCCC2)c1 3%
CCOC(=O)C1CCN(C(=O)C2CCN(S(=O)(=O)N3CCCC3)CC2)CC1 6%
COc1ccc(-c2nc(CS(=O)CC(=O)NCc3cccnc3)c(C)o2)cc1OC (centres undefined) 3%
Cc1noc(C)c1S(=O)(=O)N1CCCC(C(=O)Nc2nccs2)C1 (centres undefined) 0%
CCN(CC)S(=O)(=O)N1CCC(C(=O)NC(C)CCc2ccccc2)CC1 (centres undefined) 3%
COc1cccc(-n2c(Cc3cc(=O)[nH]c(=O)[nH]3)nnc2SCC(=O)Nc2ccccc2)c1 5%
Cc1cccc(N2C(=O)SC(N(CC(=O)O)c3cccc(C)c3)C2=O)c1 (centres undefined) 7%
CCN(Cc1ccccc1)C(=O)CSc1nc(C)cc2c1C(=O)OC2 -9%
CCOc1ccc(CNC(=O)C2CCC(=O)N2C2CCCC2)cc1OC (centres undefined) -7%
O=C(CN1CCN(S(=O)(=O)c2ccc(F)cc2)CC1)Nc1ccccc1F -1%
COc1ccc(OC)c(N=Cc2c(O)[nH]c3ccccc23)c1 8%
O=C1c2cccnc2C(=O)N1Cc1cccs1 0%
COc1ccccc1CNC(=O)CCn1c(=O)sc2ccccc21 5%
CSCCC(NC(=O)C1CCC(C)CC1)C(=O)NCc1ccco1 (centres undefined) 3%
CC(=O)c1c(C)c[nH]c1C 3%
CCOC(=O)c1cnc(-n2nc(C)cc2C)nc1Nc1cccc(C(C)=O)c1 0%
CCOc1cc(/C=N/n2cnnc2)c(Br)cc1O 9%
CC1CN(C(=O)c2ccc3c(c2)OCO3)OC(c2ccccc2)O1 (centres undefined) 4%
CCOC(=O)N1CCN(C(=O)c2n[nH]c(=O)c3ccccc23)CC1 -9%
CCOC(=O)N1CCN(S(=O)(=O)c2cc3c(cc2C)NC(=O)CO3)CC1 -8%
Cc1oc(-c2ccccc2F)nc1CS(=O)(=O)CC(=O)NCCCN(C)C1CCCCC1 -7%
O=C(NCc1cccnc1)c1ccc(CS(=O)(=O)c2ccc(Br)cc2)o1 3%
CCOC(=O)c1ccc(-n2c(C)nc3c(cnn3-c3ccccc3C)c2=O)cc1 -2.3%
CCOc1cc2[nH]c(=O)n(CCC(=O)NCc3ccc(OC)cc3)c(=O)c2cc1OCC 1%
COc1ccccc1NC(=O)CN1CCN(S(=O)(=O)c2ccc(Br)cc2)CC1 1%
O=C(O)CCC(=O)Nc1ccc(N2CCOCC2)cc1 2%
S=C1SCN(CCN2CCOCC2)CN1Cc1ccccc1 -3%
Cc1ccc(S(=O)(=O)NCCN2CCOCC2)cc1C -2%
CN1CCCc2cc(C#N)c(=O)[nH]c21 -3%
CCN1CCN(c2ncnc3c2oc2nc(C)c4c(c23)CC(C)(C)OC4)CC1 9%
CCOc1ccc(NC(=O)CC2NCCNC2=O)cc1 (centres undefined) 0.7%
O=C(CN1CCOCC1)N1CCCc2c1c(=O)oc1ccc(OCc3ccccc3)cc21 -5%
Cc1ccc2nc3n(c(=O)c2c1)CCC3 5%
CCOC(=O)Cn1c(N)c(C(=O)OC)sc1=S -9%
CCOc1ccc(/C(O)=C2/C(=O)C(=O)N(Cc3cccnc3)C2c2ccc(N(C)C)cc2)c(C)c1 (centres undefined) -4%
CCOC(=O)C1CCN(C(=O)C2CCN(S(=O)(=O)CC)CC2)CC1 0%
Cn1nnnc1SCc1cc(=O)[nH]c2ccccc12 -4%
O=C(CC(NCCN1CCOCC1)C(=O)O)Nc1cccc(Cl)c1 (centres undefined) 5%
CC(=O)Nc1cc(C(=O)O)ccc1S(=O)(=O)c1ccc(Cl)cc1 5%
O=C(c1ccc(=O)[nH]c1)N(Cc1ccco1)C1(C(=O)NC2CCCCC2)CCCCC1 8%
COC(=O)c1cc(S(=O)(=O)NC2CCN(Cc3ccccc3)CC2)cn1C 12%
CC(c1ccco1)N(C(=O)c1ccc(S(=O)(=O)N2CCCCC2)cc1)c1ccccn1 (centres undefined) -5%
O=C1CC(c2cccc(F)c2)C2=C(CCCC2=O)N1 (centres undefined) 0%
Cc1nc(NC(=O)C23CCC(C)(C(=O)O2)C3(C)C)sc1C (centres undefined) 2%
CC1Cc2nc(SCC(=O)Nc3ccccc3F)n(C)c(=O)c2S1 (centres undefined) -5.7%
Cc1ccc(C)c(NS(=O)(=O)c2cc(Br)cnc2N)c1 -9%
O=C1CC(c2cccc(Br)c2)C2=C(CCCC2=O)N1 (centres undefined) -3%
COc1cccc(NC(=O)Cn2cnc3sc(C)c(S(=O)(=O)N4CCN(C)CC4)c3c2=O)c1 1%
CCOC(=O)CSc1nnc(CNC(=O)c2cccs2)n1-c1ccccc1 -4%
O=C1N=C(N2CCOCC2)CS1 5%
C=CCOC(=O)C1=C(C)OC(N)=C(C#N)C1c1ccc(F)cc1 (centres undefined) -2.5%
CCOC(=O)c1ccc(Nc2cc(C)nc3nc(C)nn23)cc1 5%
COCCCNC(=O)CCc1nc2cccnc2n1Cc1ccc(OC)cc1 4%
COc1cccc(Oc2ccc(N)cc2)c1 8%
CCCN1CCN(C(=O)Cn2ncc3ccccc32)CC1 5%
Cc1cccc(N2CCN(C(=O)C3CCN(S(=O)(=O)c4cnc[nH]4)CC3)CC2)c1C 0%
COc1cccc(NC(=O)C2CCCN2C(=O)OCc2ccccc2)c1 (centres undefined) -5%
CC(=O)c1c(C)[nH]c(C(=O)NCCCN2CCCC2)c1C 1%
COc1cc2[nH]c(=S)n(CCN3CCCCC3C)c(=O)c2cc1OC (centres undefined) -3%
Cn1c(=O)cc(OCCCC(=O)N2CCN(c3ccccn3)CC2)c2ccccc21 -10%
Cc1cccn2c(=O)c3cc(C(=O)NCc4ccccn4)n(C)c3nc12 -2%
Cc1nc(SCC(=O)Nc2cc(C)on2)c2c3c(sc2n1)CCCC3 -3.5%
COc1ccc(C(=O)N(CCN2CCOCC2)CC(=O)NC2CCCC2)cc1OC 6.5%
O=C(CN1CCOc2ccccc21)N1CCC(Cc2ccccc2)CC1 -1%
CCOC(=O)CSc1nnc(CNC(=O)Cc2ccccc2)n1-c1ccccc1OC -3%
CC1CCC(NS(=O)(=O)c2ccc3c(c2)n(C)c(=O)c(=O)n3C)CC1 (centres undefined) 6%
COc1cc(OC)cc(-c2nc3nc(C)c(CCC(=O)NCc4ccco4)c(C)n3n2)c1 -2.7%
Cc1cc(C)nc(-n2nc(C)cc2NC(=O)c2ccc(Br)o2)n1 1.5%
Cc1nc2ccc(NC(=O)N3CCC(c4ccccc4)C3)cc2nc1C (centres undefined) -3%
O=C(CNS(=O)(=O)c1ccc(Br)s1)NCc1ccc2c(c1)OCO2 -4%
